NSD2 HMT inh: inhibitors of human histone methyltransferase NSD2; NSD2 peptide methylation, AlphaScreen, 120 min; inhibition, % at 12.5 µM; actives 0.54% (n = 310,000); AID 743445; in the data active = inhibition above about 50%
Target sequence (O96028 whole entry, looked up): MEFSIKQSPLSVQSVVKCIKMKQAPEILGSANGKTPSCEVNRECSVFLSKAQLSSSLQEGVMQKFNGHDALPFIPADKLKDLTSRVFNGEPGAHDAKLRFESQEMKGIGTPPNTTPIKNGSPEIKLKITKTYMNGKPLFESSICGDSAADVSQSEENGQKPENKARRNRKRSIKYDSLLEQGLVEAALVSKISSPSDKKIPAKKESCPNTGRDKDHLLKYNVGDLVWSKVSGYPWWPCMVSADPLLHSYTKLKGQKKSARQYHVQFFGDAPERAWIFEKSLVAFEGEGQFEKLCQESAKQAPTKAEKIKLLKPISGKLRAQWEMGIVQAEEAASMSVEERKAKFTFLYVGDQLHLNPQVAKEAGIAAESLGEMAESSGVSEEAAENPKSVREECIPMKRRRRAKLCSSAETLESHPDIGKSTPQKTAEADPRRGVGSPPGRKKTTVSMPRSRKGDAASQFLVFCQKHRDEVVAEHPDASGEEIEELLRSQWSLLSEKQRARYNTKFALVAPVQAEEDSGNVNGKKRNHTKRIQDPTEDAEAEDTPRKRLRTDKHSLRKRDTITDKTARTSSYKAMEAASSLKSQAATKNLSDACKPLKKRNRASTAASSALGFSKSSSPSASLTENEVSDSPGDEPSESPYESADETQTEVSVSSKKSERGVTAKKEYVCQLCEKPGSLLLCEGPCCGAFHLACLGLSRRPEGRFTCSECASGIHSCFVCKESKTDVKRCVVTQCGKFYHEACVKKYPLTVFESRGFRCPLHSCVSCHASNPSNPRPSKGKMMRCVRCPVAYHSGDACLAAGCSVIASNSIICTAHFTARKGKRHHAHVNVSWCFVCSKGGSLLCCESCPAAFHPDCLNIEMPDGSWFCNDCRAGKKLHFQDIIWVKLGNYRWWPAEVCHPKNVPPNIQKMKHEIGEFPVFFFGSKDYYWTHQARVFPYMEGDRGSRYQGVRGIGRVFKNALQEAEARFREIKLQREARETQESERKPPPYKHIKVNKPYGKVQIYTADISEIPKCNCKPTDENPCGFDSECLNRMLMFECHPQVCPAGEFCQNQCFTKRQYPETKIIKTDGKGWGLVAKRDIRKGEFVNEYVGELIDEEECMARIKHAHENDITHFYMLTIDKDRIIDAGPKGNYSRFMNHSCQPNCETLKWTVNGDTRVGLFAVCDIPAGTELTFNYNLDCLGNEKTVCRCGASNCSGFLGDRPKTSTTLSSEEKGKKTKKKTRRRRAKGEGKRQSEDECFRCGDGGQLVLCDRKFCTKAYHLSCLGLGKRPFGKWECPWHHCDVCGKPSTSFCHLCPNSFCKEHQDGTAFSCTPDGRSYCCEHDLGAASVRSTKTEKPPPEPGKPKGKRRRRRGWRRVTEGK
Casp6 inh: blocks human caspase-6 cleavage activity; inhibition, % at 12.5 µM; actives 0.53% (n = 350,000); P55212; purified caspase-6, Z-VEID-R110 cleavage fluorescence;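 active = mean inhibition across replicates at least about 35%, with every replicate also reaching that limit, limit read from the data; inconclusive = only one of the two criteria met; inactive = neither criterion met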;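 also: 0% = median of neutral control wells and 100% = no fluorescence left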
PglD inh: blocks C. jejuni PglD acetyltransferase activity | actives 0.098% (n = 360,000) | purified PglD enzyme, DTNB colorimetric CoA detection | inhibition, % at 12.5 µM; in the data active = inhibition above about 16%, passing the limit was not always enough; inconclusive = no clear call, values can overlap the other calls
HIV Env fusion: inhibitors of HIV Env-mediated cell fusion | actives 1.1% (n = 360,000) | HeLa-JRFL Env/CEM21 cell fusion, luciferase | inhibition, % at 12.3 µM | AID 651610;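 active = mean replicate inhibition score of at least 50 and every replicate individually at or above 50; inconclusive = only one of the two criteria met; inactive = mean below 50 and not all replicates reaching 50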;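 also: 0% = plate neutral controls and 100% = maraviroc near 300 nM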
F508del corr: correctors of CFTR F508del function in bronchial epithelial cells; CFBE cells, YFP halide quenching; stimulated with forskolin plus potentiator P3; % fluorescence drop versus neutral controls; actives 0.36% (n = 350,000); activity (quench increase), % at 7.58 µM; AID 720511;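 active = mean added fluorescence quench of at least 8% versus neutral control, with both replicates also reaching 8%; inconclusive = only one of the mean or replicate conditions met; inactive = mean below 8% and not both replicates reaching 8%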;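 also: cells transiently co-express mutant CFTR-F508del with the halide-sensitive YFP; corrector assay measuring rescue of mutant channel to the surface after 24 h compound exposure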
ALR inh: human ALR oxidase inhibition via reduced H2O2; P55789; purified ALR, DTT oxidation, H2O2 HRP-luminol luminescence; inhibition, % (test concentration not listed); actives 3.8% (n = 290,000);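 active = mean replicate inhibition above about 79%, with every replicate also reaching it, limit read from the data; inconclusive = only one of the two criteria met; inactive = mean below limit and not every replicate reaching it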
Starred values were filed as active, the others as inactive; ? = inconclusive; · = no result shown; [ ] = another dose, or the depositor's remark. This is a sample that favours compounds with a hit; in the whole collection about 4.1% have one here.

SMILES	NSD2 HMT inh	Casp6 inh	PglD inh	HIV Env fusion	F508del corr	ALR inh
Nn1c(SCc2cccc3ccccc23)nnc1-c1ccco1	2	·	-3	-20	·	99*
CCCn1c(NCc2cccc(OC)c2OC)nc2ccccc21	-3	·	-2	-80	·	98*
CSCc1ccc(C(=O)NC(C)c2ccc(-n3ccnc3)cc2)cc1 (stereo unspecified)	0	2	10	-4	-1	98*
COc1ccc(-c2cc(C(F)F)n3ncc(C(=O)N4CCc5ccccc54)c3n2)cc1	16	10	-3	11	14*	1
COCC#Cc1cnc2c(c1)C(=O)N([C@H](C)CO)C[C@H](C)[C@H](CN(C)C(=O)C1CCC1)O2	·	-1	3	-12[16.7 µM]	2	·
O=S(=O)(Cc1ccccc1)N1CCCCN2[C@H](C1)[C@H](c1ccc(C#Cc3ccccc3)cc1)[C@@H]2CO	·	-1	0	·	-1	·
O=C(O)C1Cc2ccccc2CN1S(=O)(=O)c1ccccc1 (stereo unspecified)	0	9	4	-8	1	-2
COC(=O)c1nc(NC(=O)c2cc(OC)c(OC)c(OC)c2)n[nH]1	-2	6	-3	-2	0	98*
CC(C)NC(=O)C1(C)CN(S(C)(=O)=O)CC(=O)N1CCc1ccccc1F (stereo unspecified)	23	0	·	-12	-1	·
CCNC(=O)[C@H]1[C@H](CO)[C@H]2Cn3c(ccc(-c4ccccc4)c3=O)[C@H]2N1C(=O)C1CCCC1	·	-1	4	·	0	·
CC(C)C[C@@]12C(=O)N(c3cccc(F)c3)C(=O)N1[C@H](c1ccc(Cl)cc1)[C@@H]1C(=O)N(C3CCCCC3)C(=O)[C@@H]12	·	-8	-1	95*	5	16
CCCc1c(O)nc(SCC(=O)NCCc2ccc(OC)c(OC)c2)[nH]c1=O	1	·	3	·	·	98*
CCCNC(=O)N1CC2(CN(C(=O)Cc3cccnc3)C2)c2c([nH]c3cc(OC)ccc23)[C@@H]1CO	·	-1	·	·	0	·
CCC(=NOCc1ccccc1)C(=O)NNS(=O)(=O)c1ccc(C)cc1	-1	3	4	57*	0	·
CCc1nc(Nc2ccc(N3CCN(C(C)=O)CC3)cc2)c2oc3ccccc3c2n1	8	·	7	·	·	96*
C[C@H](CO)N1C[C@H](C)[C@H](CN(C)C(=O)Nc2ccc(C(F)(F)F)cc2)OCCCC[C@H](C)Oc2ccc(NC(=O)Cc3ccccc3)cc2C1=O	·	·	-11	-72[16.7 µM]	0	·
COc1ccc2c3c(n(C)c2c1)[C@H](CO)N(C(=O)CN(C)C)CC31CN(C(=O)C2CCC2)C1	·	·	·	·	0	·
Cc1[nH]oc(=O)c1N=Nc1ccccc1	-2	·	·	-2	·	3
CC(=O)/C(C#N)=C1\NC(=O)C(Cc2ccccc2)S1 (stereo unspecified)	-1	·	-13	·	·	0
COc1ccc(NC(=O)CSc2nc3c(c(=O)n2C)SCC3)cc1OC	4	4	-1	8	-2	99*
C[C@@H]1CN([C@@H](C)CO)S(=O)(=O)c2ccc(/C=C/c3ccccc3)cc2O[C@@H]1CN(C)C(=O)C1CC1	·	0	0	55*[16.7 µM]	-3	·
C[C@H]1CN([C@@H](C)CO)C(=O)Cc2cc(NC(=O)Nc3ccc(F)cc3)ccc2O[C@@H]1CN(C)C(=O)Nc1cccc2ccccc12	·	3	-2	-19[16.7 µM]	0	·
Cc1cc(C)nc(SCc2ccc(C(=O)N/N=C/c3ccccc3C(=O)O)cc2)n1	-7	3	·	12	-3	91*
O=C(Cc1ccccn1)N1CC(=O)N2[C@H](CO)[C@@H](c3ccc(C#CC4CCCC4)cc3)[C@@H]2C1	·	0	·	·	4	·
COc1ccc2c3c(n(C)c2c1)[C@H](CO)N(C(=O)Nc1ccc(F)cc1)CC31CN(Cc2cccnc2)C1	·	0	·	-6[16.7 µM]	-3	·
SMILES	NSD2 HMT inh	Casp6 inh	PglD inh	HIV Env fusion	F508del corr	ALR inh
Cc1ccc(S(=O)(=O)N(C)C[C@@H]2Oc3c(NS(=O)(=O)c4cn(C)cn4)cccc3C(=O)N([C@@H](C)CO)C[C@@H]2C)cc1	·	·	·	17[16.7 µM]	2	·
CC(=O)Nc1ccc(N2CCN(C(=O)c3cccs3)CC2)cc1	0	·	·	38	·	-18
Cc1cc(O)c(Sc2ncn[nH]2)cc1NS(=O)(=O)c1ccc(Cl)cc1	0	5	1	·	2	93*
CCCN1C[C@H](C)[C@@H](OC)CN(C)C(=O)c2ccc(NC(=O)c3ccc(F)cc3)cc2OC[C@@H]1C	·	·	3	27[16.7 µM]	2	·
CCS(=O)(=O)N1CCCCN2[C@@H](CO)[C@@H](c3ccc(-c4ccccc4F)cc3)[C@@H]2C1	·	-4	-8	·	2	·
Cc1ccc(NC2=CC(=O)C(=O)c3ccccc32)c(C)c1	3	19	-7	58*	-1	-43
Nc1nc2nc[nH]c2c(=O)[nH]1	·	·	1	·	·	-19
CC1CCN(C2=C(NS(=O)(=O)c3ccc(Cl)cc3)C(=O)c3ccccc3C2=O)CC1	14	7	-4	1	-2	·
Oc1ccc(N2CCN(c3ncnc4sc5c(c34)CCC5)CC2)cc1	0	·	-1	·	·	99*
CCN(CC)CCCNC(=O)c1cc(-c2ccc(O)cc2)on1	·	-39	0	-6	2	99*
COc1ccc2nc(SCC(=O)Nc3ccc4c(c3)CCC4)[nH]c2c1	0	·	·	10	·	-21
CCN(CC)S(=O)(=O)c1cccc(NC(=O)CSc2nnc(N)s2)c1	-3	1	·	4	2	99*
CCOC(=O)[C@@H](C)NS(=O)(=O)N(Cc1ccccc1)[C@H](C(=O)OC)C(C)C	·	-3	6	47	1	-6
CC(=O)N1[C@@H]2c3ccc(-c4cccc(F)c4)c(=O)n3C[C@@H]2[C@@H](CO)[C@@H]1C(=O)NCCCN(C)C	·	0	1	7[16.7 µM]	·	·
COc1ccc(S(=O)(=O)/N=C2/NC(=O)/C(=C\c3cc(OC)c(OC)cc3[N+](=O)[O-])S2)cc1	·	·	6	40*	·	31

Assay outcomes from PubChem.
